PubChem BioAssay (NCATS)
Where “and” joins values, the source holds several entries; their conditions need not be identical. Equal entries are not always repeated. Results filed as inconclusive are left out. Entries that show only a call come without a potency. Unmarked numbers belong to inactive results. Calls of active or inactive are those of the source. Calls come from the whole dose curve; as a rule, active = well fitted curve in the direction sought with a large enough effect; inconclusive = small, poorly fitted or top-dose-only effect, or another doubt; inactive = no such curve, though single readings can be large; an effect the other way counts as inactive or inconclusive.

Legend:
[1] = molecular target: Cellular tumor antigen p53 (Homo sapiens) (UniProt P04637); assay: Primary qHTS for small molecule compounds that upregulate eGFP-tagged delta133p53alpha (in N-terminal) cells. (AID 2060322); settings: NCI-H358 eGFP-delta133p53alpha fluorescence, 24 h; activation: hits give high values;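 note: cells pre-induced with doxycycline then dosed without doxycycline; nearly all actives have a fitted effect of over 75% in size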
Sequence of Cellular tumor antigen p53 (Homo sapiens) (P04637 whole entry, looked up): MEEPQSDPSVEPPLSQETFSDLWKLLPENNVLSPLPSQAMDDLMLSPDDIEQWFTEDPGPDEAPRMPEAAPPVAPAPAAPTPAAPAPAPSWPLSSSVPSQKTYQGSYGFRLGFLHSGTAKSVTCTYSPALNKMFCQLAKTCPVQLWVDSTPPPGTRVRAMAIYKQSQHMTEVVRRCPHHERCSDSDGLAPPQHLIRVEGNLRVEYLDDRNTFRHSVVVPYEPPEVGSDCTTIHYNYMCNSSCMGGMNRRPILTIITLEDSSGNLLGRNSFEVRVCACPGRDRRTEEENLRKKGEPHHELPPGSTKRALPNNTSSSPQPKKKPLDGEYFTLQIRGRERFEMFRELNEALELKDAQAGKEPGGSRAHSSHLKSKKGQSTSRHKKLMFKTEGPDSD
How it was run: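 NCI-H358 cells pre-induced 24 h with 10 ng/ml doxycycline for eGFP-delta133p53alpha, plated dox-free and exposed 24 h at 37C to titrated compounds. Fixed, Hoechst-stained; gated GFP peak intensity by laser scanning cytometry, normalized to DMSO (0%) and 57.5 uM 5-azacytidine (100%).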

[2] = molecular target: Retinaldehyde dehydrogenase 3 (Homo sapiens) (UniProt P47895); assay: qHTS for Inhibitors of the Aldehyde Dehydrogenase Family (ALDH1A3) Validation screen (AID 2061312); settings: ALDH1A3 enzyme inhibition qHTS validation, fluorescence; series mostly up to 84.7 µM; note: nearly all actives have a fitted effect of over 45% in size
[3] = molecular target: Retinaldehyde dehydrogenase 3 (Homo sapiens) (UniProt P47895); assay: qHTS for Inhibitors of the Aldehyde Dehydrogenase Family (ALDH1A3) Primary screen (AID 2061315); settings: ALDH inhibition qHTS; series mostly up to 56 µM

Compound: O=C(O)COCCN1CCN([C@H](c2ccccc2)c2ccc(Cl)cc2)CC1
- activation [1]: -5.73%
- Potency [2]: inactive
- Potency [3]: inactive

Compound: COc1ccc(OC)c(C2C(C#N)=C(N)Oc3n[nH]c(-c4ccc5ccccc5c4)c32)c1 (centres undefined)
- activation [1]: -0.333%
- Potency [3]: inactive

Compound: CN1C(CCl)Nc2cc(Cl)c(S(N)(=O)=O)cc2S1(=O)=O (centres undefined)
- activation [1]: -11.7% and -7.64%
- Potency [3]: inactive

Compound: COc1ccccc1NC(=O)Nc1ccc2ccccc2c1
- activation [1]: -9%
- Potency [3]: inactive

Compound: C[C@@H]1O[C@@H](O[C@H]2[C@H](O[C@H]3[C@H](O[C@H]4CC[C@@]5(C)C(CC[C@]6(C)C5CC=C5[C@@H]7CC(C)(C)CC(=O)[C@]7(C)CC[C@]56C)[C@@]4(C)CO)O[C@H](C(=O)O)[C@@H](O)[C@@H]3O)O[C@H](CO)[C@H](O)[C@@H]2O)[C@H](O)[C@H](O)[C@H]1O (some centres undefined)
- activation [1]: -17%
- Potency [3]: inactive

Compound: CCC(Nc1ncnc2nc[nH]c12)c1nc2cccc(F)c2c(=O)n1-c1ccccc1 (centres undefined)
- activation [1]: 4.46%
- Potency [3]: inactive

Compound: CC1CC(O)/C=C/C(O)C(O)CC(=O)Cc2c(Cl)c(O)cc(O)c2C(=O)O1 (centres undefined)
- activation [1]: 4.58%
- Potency [3]: inactive

Compound: CCCn1cnc2c(NCc3ccccc3)nc(N[C@H](CC)CO)nc21
- activation [1]: 2.33%
- Potency [3]: inactive

Compound: CC[C@]1(O)C[C@@H]2CN(CCc3c([nH]c4ccccc34)[C@@](C(=O)OC)(c3cc4c(cc3OC)N(C)[C@H]3[C@@](O)(C(=O)OC)[C@H](OC(C)=O)[C@]5(CC)C=CCN6CC[C@]43[C@@H]65)C2)C1
- activation [1]: -35.1%
- Potency [3]: inactive
